“And” between values parts separate entries of the source, which are not always exact repeats. Equal entries are not always repeated. Hit rate of the full screen: of about 5,500 compounds, about 2,000 (36%) were called active. Inconclusive results (about 18%) are left out. No stated cut-off is given here; in the data, active means normalized growth mostly below about 0.91 (no sharp cut-off); inconclusive means no clear call, values can overlap the other calls; inactive means mostly above about 0.92. The list shows a part of the results.
Assay: chemical genetic growth profiling, strain panel (AID 1159580);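 further: tested at 20 µM; growth read once vehicle control cultures reached saturation at 30 °C; 1 = growth at the plate median or of vehicle wells; lower values mean less growth of the strain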
Conditions: S. cerevisiae deletion strains, growth OD

Measured: normalized growth

O=c1cccc2n1C[C@H]1CNCC2C1
inactive: locus YAL021C, strain ccr4, active compounds read low 1 | locus YAL026C, strain drs2, active compounds read low 1.01 | locus YAL030W, strain snc1, active compounds read low 1.01 | locus YBL061C, strain skt5, active compounds read low 1.01 | locus YBR009C, strain hhf1, active compounds read low 0.982 | locus YBR021W, strain FUR4, active compounds read low 1.03 | locus YBR023C, strain chs3, active compounds read low 0.999 | locus YBR171W, strain sec66, active compounds read low 0.997 | locus YBR229C, strain ROT2, active compounds read low 1 | locus YBR231C, strain swc5, active compounds read low 1.02 | locus YBR279W, strain paf1, active compounds read low 1 | locus YCL011C, strain gbp2, active compounds read low 0.99 | locus YCL016C, strain dcc1, active compounds read low 0.973 | locus YCL029C, strain bik1, active compounds read low 0.985 | locus YCL061C, strain MRC1, active compounds read low 0.987 | locus YCL069W, strain vba3, active compounds read low 1 | locus YCR088W, strain abp1, active compounds read low 1 | locus YDL005C, strain med2, active compounds read low 1.01 | locus YDL035C, strain GPR1, active compounds read low 0.988 | locus YDL040C, strain nat1, active compounds read low 1.01 | locus YDL074C, strain BRE1, active compounds read low 0.984 | locus YDL101C, strain DUN1, active compounds read low 1.01 | locus YDL134C, strain PPH21, active compounds read low 1.03 | locus YDL185W, strain tfp1, active compounds read low 0.955 | locus YDL192W, strain arf1, active compounds read low 0.987 | locus YDR001C, strain nth1, active compounds read low 1.01 | locus YDR069C, strain doa4, active compounds read low 1.01 | locus YDR101C, strain arx1, active compounds read low 0.966 | locus YDR137W, strain rgp1, active compounds read low 1.02 | locus YDR150W, strain NUM1, active compounds read low 1 | locus YDR159W, strain sac3, active compounds read low 1 | locus YDR162C, strain NBP2, active compounds read low 1.01 | locus YDR195W, strain ref2 0.999 | locus YDR297W, strain sur2, active compounds read low 0.999 | locus YDR318W, strain mcm21, active compounds read low 0.996 | locus YDR334W, strain swr1, active compounds read low 0.999 | locus YDR335W, strain msn5, active compounds read low 1.01 | locus YDR388W, active compounds read low 0.992 | locus YDR392W, strain spt3, active compounds read low 0.899 | locus YDR502C, strain sam2, active compounds read low 1 | locus YEL003W, strain gim4, active compounds read low 1 | locus YEL037C, strain rad23, active compounds read low 1.01 | locus YEL061C, strain CIN8 (second series), active compounds read low 1.01 | locus YEL061C, strain CIN8, active compounds read low 1.01 | locus YER015W, strain faa2, active compounds read low 1.01 | locus YER016W, strain bim1, active compounds read low 1.01 | locus YER110C, active compounds read low 0.974 | locus YER111C, strain swi4, active compounds read low 0.985 | locus YER155C, strain BEM2 (second series), active compounds read low 0.974 | locus YER155C, strain BEM2, active compounds read low 1 | locus YER167W, strain BCK2, active compounds read low 1 | locus YFR010W, strain ubp6, active compounds read low 1.02 | locus YGL078C, strain dbp3, active compounds read low 0.982 | locus YGL086W, strain mad1, active compounds read low 0.965 | locus YGL167C, strain pmr1, active compounds read low 0.994 | locus YGL173C, strain kem1, active compounds read low 0.998 | locus YGL227W, strain vid30, active compounds read low 1.01 | locus YGL240W, strain doc1, active compounds read low 1.05 | locus YGL248W, strain PDE1, active compounds read low 1.03 | locus YGL253W, strain hxk2, active compounds read low 1.01 | locus YGR078C, strain PAC10, active compounds read low 1.03 | locus YGR135W, strain pre9, active compounds read low 1.02 | locus YGR252W, strain gcn5, active compounds read low 1.1 | locus YHR013C, strain ard1, active compounds read low 0.98 | locus YHR027C, strain rpn1, active compounds read low 1.01 | locus YHR030C, strain SLT2, active compounds read low 0.997 and 1.01 | locus YHR079C, strain IRE1 (second series), active compounds read low 0.966 | locus YHR079C, strain IRE1, active compounds read low 1.04 | locus YHR094C, strain hxt1, active compounds read low 0.995 | locus YHR129C, strain ARP1, active compounds read low 1 | locus YHR142W, strain chs7, active compounds read low 0.991 | locus YHR200W, strain rpn10, active compounds read low 0.979 | locus YIL066C, strain RNR3, active compounds read low 1.02 | locus YIL073C, strain SPO22, active compounds read low 0.947 | locus YIL125W, strain kgd1, active compounds read low 0.987 | locus YIR030C, strain dcg1, active compounds read low 0.992 | locus YJL092W, strain hpr5, active compounds read low 1 | locus YJL095W, strain BCK1 (second series), active compounds read low 1 | locus YJL095W, strain BCK1, active compounds read low 1.07 and 1.01 | locus YJL115W, strain asf1, active compounds read low 0.998 | locus YJL129C, strain trk1, active compounds read low 1 | locus YJL134W, strain LCB3, active compounds read low 0.999 | locus YJL154C, strain vps35, active compounds read low 0.997 | locus YJL164C, strain tpk1, active compounds read low 1 | locus YJL166W, strain qcr8, active compounds read low 0.98 | locus YJL168C, strain set2, active compounds read low 0.984 | locus YJL187C, strain SWE1 (second series), active compounds read low 1.01 | locus YJL187C, strain SWE1, active compounds read low 1.01

From PubChem BioAssay AID1159580 (chemical genetic matrix, 2015)
